# Measurements from paper PMC5540273 (PLoS ONE, 2017).
# pKd: −log10 of the molar value.
# Legend:
# AAK1 = conditions: concentration: 1 μM, replicates: in singlicate; n = 1
# ABL1-nonphosphorylated = conditions: concentration: 1 μM, replicates: in singlicate; n = 1
# ABL1-phosphorylated = conditions: concentration: 1 μM, replicates: in singlicate; n = 1
# ABL2 = conditions: concentration: 1 μM, replicates: in singlicate; n = 1
# ACVR1B = conditions: concentration: 1 μM, replicates: in singlicate; n = 1
# ACVR1 = conditions: concentration: 1 μM, replicates: in singlicate; n = 1
# ACVR2A = conditions: concentration: 1 μM, replicates: in singlicate; n = 1
# ACVR2B = conditions: concentration: 1 μM, replicates: in singlicate; n = 1
# ACVRL1 = conditions: concentration: 1 μM, replicates: in singlicate; n = 1
# ADCK3 = tested on: T1, ADCK3; conditions: concentration: 1 μM, replicates: in singlicate; n = 1
# T1 construct: gene CABC1
# ADCK4 = conditions: concentration: 1 μM, replicates: in singlicate; n = 1
# AKT1 = conditions: concentration: 1 μM, replicates: in singlicate; n = 1
# AKT2 = conditions: concentration: 1 μM, replicates: in singlicate; n = 1
# AKT3 = conditions: concentration: 1 μM, replicates: in singlicate; n = 1
# ALK = conditions: concentration: 1 μM, replicates: in singlicate; n = 1
# AMPK-alpha1 = tested on: T2, AMPK-alpha1; conditions: concentration: 1 μM, replicates: in singlicate; n = 1
# T2 construct: gene PRKAA1
# YSK4 = tested on: T3, YSK4
# T3 construct: gene MAP3K19
# p38-alpha = tested on: T4, p38-alpha
# T4 construct: gene MAPK14
# 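Throughout, for %Inh: KINOMEscan kinase panel screen.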
# 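Throughout, for pKd: kd values determined as follow-up on hits from a single-replicate KINOMEscan panel screen.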
SMILES,%Inh (AAK1) [%],%Inh (ABL1-nonphosphorylated) [%],%Inh (ABL1-phosphorylated) [%],%Inh (ABL2) [%],%Inh (ACVR1B) [%],%Inh (ACVR1) [%],%Inh (ACVR2A) [%],%Inh (ACVR2B) [%],%Inh (ACVRL1) [%],%Inh (ADCK3) [%],%Inh (ADCK4) [%],%Inh (AKT1) [%],%Inh (AKT2) [%],%Inh (AKT3) [%],%Inh (ALK) [%],%Inh (AMPK-alpha1) [%],pKd (YSK4),pKd (p38-alpha)
CC(C)(C)n1cnc2c(N)ncnc21 [SKF-97359],0,37,0,1,0,0,0,0,0,0,31,0,0,0,29,0,,
COc1cc2c(cc1OCCN1CCN(C)CC1)ncc1c3ccc(C#N)cc3[nH]c21,96.2,82,69,6,0,0,10,0,0,0,3,0,18,0,0,10,,
O=C(Nc1n[nH]c2cc(-c3cccc(F)c3)ccc12)C1CC1 [SB-735464],26,64,43,8,10,36,32,50,4,0,0,0,0,19,0,10,6.51,
Cc1nnc(-c2ccc(C)c(-c3ccc(C(=O)Nc4ccc(NS(C)(=O)=O)cc4)cc3)c2)o1 [GW702865],0,0,0,0,0,0,0,0,0,20,14,0,12,0,6,17,,6.85
CCc1nc(-c2cccc(C)c2)c(-c2ccnc(NCc3ccccc3)c2)s1,10,35,7,21,0,0,11,0,0,15,0,4,22,0,0,3,,6.82
CCc1ccnc(/C=C/c2n[nH]c3cc(Sc4ccccc4C(=O)NC)ccc23)c1,22,98,89,76,3,0,0,0,0,0,0,0,0,8,11,0,,
